Assays:
[1] = target: Tyrosine-protein kinase CSK (Homo sapiens) (UniProt P41240); conditions: at 1 µM;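 further: each value is an averaged inhibition reading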
[2] = target: T1, Discoidin domain-containing receptor 2 (Homo sapiens) (UniProt Q16832); conditions: at 0.1 µM
T1 sequence (whole entry): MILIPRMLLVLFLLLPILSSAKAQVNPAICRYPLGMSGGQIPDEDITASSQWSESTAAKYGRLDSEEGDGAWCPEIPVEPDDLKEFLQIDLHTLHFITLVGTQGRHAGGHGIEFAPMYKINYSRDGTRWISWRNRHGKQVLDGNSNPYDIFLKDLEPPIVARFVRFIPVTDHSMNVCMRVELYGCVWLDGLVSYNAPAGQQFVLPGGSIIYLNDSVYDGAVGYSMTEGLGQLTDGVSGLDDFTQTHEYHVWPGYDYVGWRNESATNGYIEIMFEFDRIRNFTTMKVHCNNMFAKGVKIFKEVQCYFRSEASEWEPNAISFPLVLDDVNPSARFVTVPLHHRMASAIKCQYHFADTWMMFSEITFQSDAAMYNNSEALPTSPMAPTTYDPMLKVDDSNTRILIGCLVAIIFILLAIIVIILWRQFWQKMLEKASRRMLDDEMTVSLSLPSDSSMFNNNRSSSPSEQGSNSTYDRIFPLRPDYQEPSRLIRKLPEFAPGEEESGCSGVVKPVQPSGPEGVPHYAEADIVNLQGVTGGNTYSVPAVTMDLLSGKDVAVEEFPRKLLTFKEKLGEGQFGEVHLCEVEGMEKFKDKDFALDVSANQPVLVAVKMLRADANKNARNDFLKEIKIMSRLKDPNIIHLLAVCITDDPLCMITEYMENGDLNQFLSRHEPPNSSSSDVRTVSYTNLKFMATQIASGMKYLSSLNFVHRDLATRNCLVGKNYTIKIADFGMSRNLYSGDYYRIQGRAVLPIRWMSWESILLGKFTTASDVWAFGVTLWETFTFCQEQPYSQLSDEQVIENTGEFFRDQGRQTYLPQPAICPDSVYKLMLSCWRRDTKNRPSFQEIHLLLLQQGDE

[3] = target: T1, Discoidin domain-containing receptor 2 (Homo sapiens); conditions: at 1 µM
[4] = target: Epidermal growth factor receptor (Homo sapiens) (UniProt P00533); conditions: at 0.1 µM
[5] = target: Epidermal growth factor receptor (Homo sapiens) (UniProt P00533); conditions: at 1 µM
[6] = system: Epidermal growth factor receptor (Homo sapiens), P00533 [L858R]; conditions: at 0.1 µM
[7] = system: Epidermal growth factor receptor (Homo sapiens), P00533 [L858R]; conditions: at 1 µM
[8] = system: Epidermal growth factor receptor (Homo sapiens), P00533 [L861Q]; conditions: at 0.1 µM
[9] = system: Epidermal growth factor receptor (Homo sapiens), P00533 [L861Q]; conditions: at 1 µM
[10] = system: Epidermal growth factor receptor (Homo sapiens), P00533 [T790M]; conditions: at 0.1 µM
[11] = system: Epidermal growth factor receptor (Homo sapiens), P00533 [T790M]; conditions: at 1 µM
[12] = system: Epidermal growth factor receptor (Homo sapiens), P00533 [L858R,T790M]; conditions: at 0.1 µM
[13] = system: Epidermal growth factor receptor (Homo sapiens), P00533 [L858R,T790M]; conditions: at 1 µM
[14] = target: Ephrin type-A receptor 2 (Homo sapiens) (UniProt P29317); conditions: at 0.1 µM
[15] = target: Ephrin type-A receptor 2 (Homo sapiens) (UniProt P29317); conditions: at 1 µM
[16] = target: T2, Ephrin type-A receptor 3 (Homo sapiens) (UniProt P29320); conditions: at 0.1 µM
T2 sequence (whole entry): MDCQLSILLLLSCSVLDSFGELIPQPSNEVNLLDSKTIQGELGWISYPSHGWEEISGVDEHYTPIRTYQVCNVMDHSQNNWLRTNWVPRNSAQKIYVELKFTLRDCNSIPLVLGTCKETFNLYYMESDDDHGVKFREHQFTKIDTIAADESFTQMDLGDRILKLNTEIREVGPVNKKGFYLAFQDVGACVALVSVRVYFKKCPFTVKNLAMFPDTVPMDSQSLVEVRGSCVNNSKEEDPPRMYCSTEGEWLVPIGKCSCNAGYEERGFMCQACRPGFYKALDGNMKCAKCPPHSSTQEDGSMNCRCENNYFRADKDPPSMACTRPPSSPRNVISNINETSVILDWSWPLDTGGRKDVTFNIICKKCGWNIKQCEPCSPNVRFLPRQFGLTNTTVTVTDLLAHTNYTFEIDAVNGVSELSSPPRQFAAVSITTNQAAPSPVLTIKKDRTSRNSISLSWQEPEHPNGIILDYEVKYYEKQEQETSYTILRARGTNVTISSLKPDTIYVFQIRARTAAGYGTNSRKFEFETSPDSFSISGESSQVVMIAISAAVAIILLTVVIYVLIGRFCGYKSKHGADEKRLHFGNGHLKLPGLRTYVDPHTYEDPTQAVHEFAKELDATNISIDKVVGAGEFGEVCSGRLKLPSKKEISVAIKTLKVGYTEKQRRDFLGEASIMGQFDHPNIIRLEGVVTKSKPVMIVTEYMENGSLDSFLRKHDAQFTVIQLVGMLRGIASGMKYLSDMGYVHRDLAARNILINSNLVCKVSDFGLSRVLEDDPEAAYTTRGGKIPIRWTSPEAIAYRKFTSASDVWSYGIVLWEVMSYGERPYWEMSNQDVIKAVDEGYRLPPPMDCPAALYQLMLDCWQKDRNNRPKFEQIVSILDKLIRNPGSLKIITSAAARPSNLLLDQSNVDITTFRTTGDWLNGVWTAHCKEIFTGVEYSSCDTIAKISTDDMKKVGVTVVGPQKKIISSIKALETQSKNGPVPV

[17] = target: T2, Ephrin type-A receptor 3 (Homo sapiens); conditions: at 1 µM
[18] = target: Ephrin type-A receptor 4 (Homo sapiens) (UniProt P54764); conditions: at 0.1 µM
[19] = target: Ephrin type-A receptor 4 (Homo sapiens) (UniProt P54764); conditions: at 1 µM
[20] = target: T3, Ephrin type-B receptor 2 (Homo sapiens) (UniProt P29323); conditions: at 0.1 µM;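 further: reported as mean inhibition of EPHB2, from the GSK PKIS dataset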
T3 sequence (whole entry): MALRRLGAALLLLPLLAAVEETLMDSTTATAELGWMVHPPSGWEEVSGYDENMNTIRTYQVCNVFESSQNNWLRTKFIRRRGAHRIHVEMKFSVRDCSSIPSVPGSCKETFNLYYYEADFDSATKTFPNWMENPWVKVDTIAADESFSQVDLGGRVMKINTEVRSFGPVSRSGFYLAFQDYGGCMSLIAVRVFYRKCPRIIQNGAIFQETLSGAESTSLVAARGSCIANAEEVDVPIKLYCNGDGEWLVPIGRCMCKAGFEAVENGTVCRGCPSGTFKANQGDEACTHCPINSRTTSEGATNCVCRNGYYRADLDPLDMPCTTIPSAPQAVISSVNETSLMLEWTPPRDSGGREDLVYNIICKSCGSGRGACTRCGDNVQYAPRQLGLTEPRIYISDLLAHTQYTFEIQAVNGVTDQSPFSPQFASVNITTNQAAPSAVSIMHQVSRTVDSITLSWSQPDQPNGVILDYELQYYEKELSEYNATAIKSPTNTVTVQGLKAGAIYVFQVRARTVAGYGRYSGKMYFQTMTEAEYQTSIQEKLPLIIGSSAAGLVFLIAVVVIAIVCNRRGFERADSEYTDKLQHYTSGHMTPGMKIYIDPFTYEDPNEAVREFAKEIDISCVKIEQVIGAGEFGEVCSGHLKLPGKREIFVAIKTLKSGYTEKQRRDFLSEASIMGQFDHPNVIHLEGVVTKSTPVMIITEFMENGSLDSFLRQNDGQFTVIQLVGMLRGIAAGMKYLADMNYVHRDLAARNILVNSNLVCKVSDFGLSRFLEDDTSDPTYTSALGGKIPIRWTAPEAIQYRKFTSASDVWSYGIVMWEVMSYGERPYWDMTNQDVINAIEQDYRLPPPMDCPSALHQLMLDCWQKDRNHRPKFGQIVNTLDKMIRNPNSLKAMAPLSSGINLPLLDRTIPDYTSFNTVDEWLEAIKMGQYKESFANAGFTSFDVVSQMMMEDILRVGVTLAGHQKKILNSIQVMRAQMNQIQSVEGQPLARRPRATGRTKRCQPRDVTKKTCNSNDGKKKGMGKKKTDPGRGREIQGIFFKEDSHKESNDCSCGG

Chain of Epidermal growth factor receptor (Homo sapiens), P00533 [L858R] (P00533 whole entry L858R): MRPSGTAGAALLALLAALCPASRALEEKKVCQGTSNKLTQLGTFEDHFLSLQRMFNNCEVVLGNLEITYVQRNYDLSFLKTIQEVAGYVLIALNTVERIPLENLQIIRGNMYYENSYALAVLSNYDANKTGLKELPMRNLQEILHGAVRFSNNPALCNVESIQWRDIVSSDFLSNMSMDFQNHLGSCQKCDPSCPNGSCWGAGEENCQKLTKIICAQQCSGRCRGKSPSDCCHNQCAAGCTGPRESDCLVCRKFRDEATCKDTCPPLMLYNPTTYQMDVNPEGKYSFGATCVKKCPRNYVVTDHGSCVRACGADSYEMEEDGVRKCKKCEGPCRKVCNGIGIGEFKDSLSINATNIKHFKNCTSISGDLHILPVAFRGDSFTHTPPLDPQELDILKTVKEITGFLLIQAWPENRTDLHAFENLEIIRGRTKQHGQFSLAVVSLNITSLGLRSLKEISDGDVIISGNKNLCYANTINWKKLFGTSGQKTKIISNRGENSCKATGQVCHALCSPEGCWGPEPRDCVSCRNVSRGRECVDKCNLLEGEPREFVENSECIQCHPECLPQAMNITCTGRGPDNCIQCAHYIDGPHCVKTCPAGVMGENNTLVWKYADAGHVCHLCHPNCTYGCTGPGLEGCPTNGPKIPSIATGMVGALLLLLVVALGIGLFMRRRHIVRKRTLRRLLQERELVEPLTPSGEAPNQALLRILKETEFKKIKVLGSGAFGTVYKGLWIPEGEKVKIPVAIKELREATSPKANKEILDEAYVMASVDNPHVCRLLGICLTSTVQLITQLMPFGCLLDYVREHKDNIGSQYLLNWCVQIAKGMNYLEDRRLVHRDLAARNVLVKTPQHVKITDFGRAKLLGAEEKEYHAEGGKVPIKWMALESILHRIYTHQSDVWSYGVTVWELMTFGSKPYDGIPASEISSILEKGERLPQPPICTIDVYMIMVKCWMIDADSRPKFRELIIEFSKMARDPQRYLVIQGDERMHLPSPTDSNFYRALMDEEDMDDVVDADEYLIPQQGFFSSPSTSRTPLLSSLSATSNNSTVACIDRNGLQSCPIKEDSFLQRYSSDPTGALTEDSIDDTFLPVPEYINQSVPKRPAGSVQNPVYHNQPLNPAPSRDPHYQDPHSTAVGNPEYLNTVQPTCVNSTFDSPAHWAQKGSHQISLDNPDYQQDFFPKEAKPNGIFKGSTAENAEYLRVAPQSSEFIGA
Chain of Ephrin type-A receptor 2 (Homo sapiens) (P29317 whole entry): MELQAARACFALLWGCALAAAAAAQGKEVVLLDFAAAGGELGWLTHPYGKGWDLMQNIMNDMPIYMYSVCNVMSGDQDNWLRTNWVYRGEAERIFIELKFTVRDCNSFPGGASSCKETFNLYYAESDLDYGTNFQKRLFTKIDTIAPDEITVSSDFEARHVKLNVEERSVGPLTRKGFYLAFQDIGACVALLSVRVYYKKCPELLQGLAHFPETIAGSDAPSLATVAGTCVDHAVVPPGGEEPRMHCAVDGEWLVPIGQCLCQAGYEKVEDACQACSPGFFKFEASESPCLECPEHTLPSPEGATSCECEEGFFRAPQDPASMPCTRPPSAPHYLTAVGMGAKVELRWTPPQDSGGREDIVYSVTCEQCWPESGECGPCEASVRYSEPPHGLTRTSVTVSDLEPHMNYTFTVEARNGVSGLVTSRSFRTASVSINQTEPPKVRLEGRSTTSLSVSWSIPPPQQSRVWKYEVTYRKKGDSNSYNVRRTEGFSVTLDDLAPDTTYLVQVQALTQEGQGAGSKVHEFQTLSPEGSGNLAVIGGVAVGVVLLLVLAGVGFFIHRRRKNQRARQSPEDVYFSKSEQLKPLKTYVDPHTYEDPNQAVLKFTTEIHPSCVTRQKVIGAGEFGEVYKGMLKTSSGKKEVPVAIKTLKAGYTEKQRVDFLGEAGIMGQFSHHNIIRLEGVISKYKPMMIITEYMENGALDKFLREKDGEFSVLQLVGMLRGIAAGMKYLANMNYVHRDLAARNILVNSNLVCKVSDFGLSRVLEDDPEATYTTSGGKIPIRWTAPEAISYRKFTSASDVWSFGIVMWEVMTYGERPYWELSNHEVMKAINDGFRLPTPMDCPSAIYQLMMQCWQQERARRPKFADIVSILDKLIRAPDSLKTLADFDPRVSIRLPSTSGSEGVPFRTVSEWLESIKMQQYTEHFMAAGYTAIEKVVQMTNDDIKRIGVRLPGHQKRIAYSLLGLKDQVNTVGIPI
Chain of Tyrosine-protein kinase CSK (Homo sapiens) (P41240 2-450 limits assumed): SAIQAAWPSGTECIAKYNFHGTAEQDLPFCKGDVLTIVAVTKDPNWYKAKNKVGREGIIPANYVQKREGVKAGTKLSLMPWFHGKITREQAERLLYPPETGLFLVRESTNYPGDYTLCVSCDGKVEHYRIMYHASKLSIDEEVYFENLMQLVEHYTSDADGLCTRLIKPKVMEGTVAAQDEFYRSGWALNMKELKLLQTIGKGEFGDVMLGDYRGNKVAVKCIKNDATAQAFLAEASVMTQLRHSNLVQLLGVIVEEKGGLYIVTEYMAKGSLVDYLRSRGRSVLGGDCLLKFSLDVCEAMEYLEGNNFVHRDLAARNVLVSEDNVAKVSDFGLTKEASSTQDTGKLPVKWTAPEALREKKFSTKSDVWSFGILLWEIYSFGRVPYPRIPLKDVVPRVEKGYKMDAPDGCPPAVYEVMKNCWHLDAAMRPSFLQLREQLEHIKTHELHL
Chain of Epidermal growth factor receptor (Homo sapiens) (P00533 whole entry): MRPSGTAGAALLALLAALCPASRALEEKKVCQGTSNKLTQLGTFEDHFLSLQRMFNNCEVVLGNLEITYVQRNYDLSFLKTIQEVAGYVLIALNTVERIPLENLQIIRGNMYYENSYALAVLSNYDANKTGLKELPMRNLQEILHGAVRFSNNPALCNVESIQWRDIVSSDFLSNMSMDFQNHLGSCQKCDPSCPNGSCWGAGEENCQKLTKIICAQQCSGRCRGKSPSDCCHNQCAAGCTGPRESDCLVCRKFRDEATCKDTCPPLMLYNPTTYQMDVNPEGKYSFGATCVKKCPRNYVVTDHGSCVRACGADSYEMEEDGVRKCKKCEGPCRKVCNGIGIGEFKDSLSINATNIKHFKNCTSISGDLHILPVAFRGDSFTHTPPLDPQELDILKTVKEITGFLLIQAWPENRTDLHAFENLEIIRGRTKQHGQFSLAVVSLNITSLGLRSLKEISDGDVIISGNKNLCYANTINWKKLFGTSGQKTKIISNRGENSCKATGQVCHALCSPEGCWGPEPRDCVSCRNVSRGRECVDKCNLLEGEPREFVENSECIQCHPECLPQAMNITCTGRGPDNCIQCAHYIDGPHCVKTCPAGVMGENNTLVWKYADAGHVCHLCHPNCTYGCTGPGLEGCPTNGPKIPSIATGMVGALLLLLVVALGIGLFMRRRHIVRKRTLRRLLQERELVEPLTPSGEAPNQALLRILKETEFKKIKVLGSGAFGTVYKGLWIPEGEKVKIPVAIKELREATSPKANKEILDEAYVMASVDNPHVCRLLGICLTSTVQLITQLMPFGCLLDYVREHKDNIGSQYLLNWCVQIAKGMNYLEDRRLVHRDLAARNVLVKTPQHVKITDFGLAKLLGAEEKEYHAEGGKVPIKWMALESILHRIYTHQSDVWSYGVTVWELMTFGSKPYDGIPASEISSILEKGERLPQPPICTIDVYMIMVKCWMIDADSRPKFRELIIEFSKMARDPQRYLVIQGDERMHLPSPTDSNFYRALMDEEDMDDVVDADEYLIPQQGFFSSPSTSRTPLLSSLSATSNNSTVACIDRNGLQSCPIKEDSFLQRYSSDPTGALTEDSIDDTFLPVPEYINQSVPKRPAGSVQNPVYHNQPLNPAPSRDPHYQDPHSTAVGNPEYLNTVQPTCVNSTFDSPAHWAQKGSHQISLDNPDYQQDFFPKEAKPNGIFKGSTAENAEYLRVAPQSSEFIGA
Chain of Epidermal growth factor receptor (Homo sapiens), P00533 [L861Q] (P00533 whole entry L861Q): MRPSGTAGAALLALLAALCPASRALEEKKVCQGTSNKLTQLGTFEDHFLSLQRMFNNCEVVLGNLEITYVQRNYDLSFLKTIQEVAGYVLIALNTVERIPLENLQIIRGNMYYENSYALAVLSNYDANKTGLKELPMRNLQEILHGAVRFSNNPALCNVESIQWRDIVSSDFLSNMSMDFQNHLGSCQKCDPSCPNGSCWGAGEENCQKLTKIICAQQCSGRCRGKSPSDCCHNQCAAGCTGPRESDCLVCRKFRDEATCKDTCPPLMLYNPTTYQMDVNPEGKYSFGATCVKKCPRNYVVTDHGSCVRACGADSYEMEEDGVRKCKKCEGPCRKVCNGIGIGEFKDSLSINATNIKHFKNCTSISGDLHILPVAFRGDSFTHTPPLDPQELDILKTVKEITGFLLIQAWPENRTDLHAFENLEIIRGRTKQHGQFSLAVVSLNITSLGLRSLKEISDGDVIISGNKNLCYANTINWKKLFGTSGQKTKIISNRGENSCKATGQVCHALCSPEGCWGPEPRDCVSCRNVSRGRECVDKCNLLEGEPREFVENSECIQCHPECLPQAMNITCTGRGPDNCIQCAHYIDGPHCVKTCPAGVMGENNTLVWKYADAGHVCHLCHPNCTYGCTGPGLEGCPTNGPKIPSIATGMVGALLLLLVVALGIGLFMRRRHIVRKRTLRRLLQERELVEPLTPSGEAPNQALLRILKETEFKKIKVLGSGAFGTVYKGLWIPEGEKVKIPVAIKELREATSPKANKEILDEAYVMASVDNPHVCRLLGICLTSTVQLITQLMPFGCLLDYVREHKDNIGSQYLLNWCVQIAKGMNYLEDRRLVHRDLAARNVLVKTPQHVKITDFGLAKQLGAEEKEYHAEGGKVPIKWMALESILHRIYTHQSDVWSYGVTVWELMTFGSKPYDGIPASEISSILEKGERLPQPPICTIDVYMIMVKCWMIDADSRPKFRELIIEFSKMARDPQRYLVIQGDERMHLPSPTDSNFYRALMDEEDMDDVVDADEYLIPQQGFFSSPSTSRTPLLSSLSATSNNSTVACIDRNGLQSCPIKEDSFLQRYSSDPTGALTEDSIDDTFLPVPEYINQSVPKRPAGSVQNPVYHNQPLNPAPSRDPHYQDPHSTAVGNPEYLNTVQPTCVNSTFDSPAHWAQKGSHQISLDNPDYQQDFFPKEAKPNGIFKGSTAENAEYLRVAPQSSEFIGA

SMILES | inhibition [1] | inhibition [2] | inhibition [3] | inhibition [4] | inhibition [5] | inhibition [6] | inhibition [7] | inhibition [8] | inhibition [9] | inhibition [10] | inhibition [11] | inhibition [12] | inhibition [13] | inhibition [14] | inhibition [15] | inhibition [16] | inhibition [17] | inhibition [18] | inhibition [19] | inhibition [20]
CC1=C(C(=O)Nc2ccc3[nH]ncc3c2)C(c2ccc(Cl)c(Cl)c2)CC(=O)N1 (centres undefined) | 4.23% | 3.12% | 3.67% | 6.77% | 8.22% | 1.45% | 5.4% | 1.95% | 0.96% | 0.19% | 0.85% | 2.39% | 12.1% | -0.63% | 0.57% | 3.06% | 2.8% | 6.53% | 4.28% | 7.7%
CCCN1CCC(Oc2cc(Nc3nc(Nc4cccc(F)c4C(N)=O)c4cc[nH]c4n3)c(OC)cc2Cl)CC1 | 0.71% | 5.18% | 9.57% | 1.11% | 2.64% | 1.86% | 1.31% | 1.13% | 0.75% | -0.41% | -0.49% | -2.63% | 2.79% | -1.48% | 0.75% | -0.71% | 2.51% | 3.96% | 9.42% | 5.31%
CC1=C(C(=O)Nc2ccc3[nH]ncc3c2)C(c2ccc3ccccc3c2)CC(=O)N1 (centres undefined) | 8.49% | 1.3% | 0.24% | 1.29% | 5.76% | 3.81% | 6.61% | 2.89% | 1.33% | 1.06% | 3.65% | 4.92% | 23.5% | -0.93% | 0.37% | 3.77% | 6.3% | 6.86% | 10.2% | 7.74%
COc1ccc(-c2ccncc2)cc1C(N)=O | 2.12% | 2.19% | 2.53% | 4.47% | 4.86% | 5.16% | 4.73% | 4.48% | 6.9% | 0.43% | 2.61% | 3.26% | 3.22% | 0.83% | 0.98% | 2.75% | 4.65% | 6.67% | 8.05% | 5.39%
COc1ccc(COc2ccc(Cc3cnc(N)nc3N)cc2OC)cc1 | -3.17% | 8.57% | 8.13% | -0.51% | 5.41% | 0.93% | -1.26% | -1.47% | -1.95% |  | -2.86% | 2.14% | -1.75% | 2.27% | 2.74% | -0.07% | 0.08% | 1.25% | -0.14% | 1.4%
Cn1cc(C=C2C(=O)Nc3cccnc32)c2ccccc21 | -0.79% | 0.93% | 4.03% |  |  |  |  |  |  |  |  |  |  | 1.74% | 0.79% | 2.31% | 4.83% | 5.07% | 6.23% | 3.99%
Fc1cccc(COc2ccc(Nc3ncnc4cc(-c5ccc[nH]5)sc34)cc2Cl)c1 | 1.12% | 0.15% | -1% | 66.2% | 77.3% | 32.5% | 82.9% | 37.8% | 71.8% | 0.21% | 2.62% | -2.38% | 0.3% | -6.71% | -6.16% | -1.97% | -0.94% | 5.45% | 6.22% | 1.52%
CC(C)=Cc1cccc2c1/C(=N/Nc1ccc(S(N)(=O)=O)cc1)C(=O)N2 | 1.41% | 0.85% | 7.39% | 2.03% | 5.14% | 1.48% | 9.14% | 1.19% | 3.55% | 1.38% | 1.05% | 2.29% | 2.58% | 0.83% | 3.1% | 2.78% | 3.12% | 4.39% | 11% | 1.72%
COc1cc2ncn(-c3cc(O[C@H](C)c4ccccc4Cl)c(C(N)=O)s3)c2cc1OC | 10.1% | 8.95% | 12% | 3.12% | 3.34% | 3.8% | 14.9% | 2.61% | 5.37% | 1.29% | 6.04% | 3.14% | 6.52% | 5.44% | 6.5% | 3.58% | 14.3% | 18.9% | 26.8% | 16.6%
CCn1c(-c2nonc2N)nc2cnc(Oc3cccc(NC(=O)c4ccc(OCCN5CCOCC5)cc4)c3)cc21 | 2.94% | 1.27% | -0.68% | 1.37% | 3% | 1.72% | 2.23% | 2.62% | 2.57% | 0.97% | 2.18% | -0.63% | 3.24% | -2.53% | -2.47% | 3.26% | 4.85% | 7.53% | 7.73% | 5.7%
O=C1NC(=O)C(N2CCc3ccccc32)=C1c1ccc(Cl)cc1 | 0.75% | 3.2% | 8.8% | -0.66% | 3.22% | -1.38% | 5.23% | 4.7% | 2.74% | 2.82% | -0.47% | 1.35% | 2.67% | 1.33% | 1.75% | 3.76% | 3.61% | 8.28% | 3.43% | 5.72%

— ChEMBL document CHEMBL1961873, “Compounds: GSK PKIS; Assays: Nanosyn kinase panel” (2012)
